Bioassay records (PubChem)
Only some compounds are listed: those with a hit (about 2.5% of all), similar ones and a draw of the others.
HSF1 activator = increases HSF-1 driven luciferase reporter signal; activation, % at 9 µM; AID 504408; 1.7% of 300,000 active; NIH3T3-HGL HSF-1 luciferase reporter, MG132, 8 h; 100% = twice DMSO control signal;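 active = mean replicate activation of at least 50% with a set share of replicates each reaching 50%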;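 also: 0% = median of the neutral control wells and 100% = twice that signal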
aDG glyco up = alpha-DG glycosylation activation; 0.22% of 360,000 active; Pro5-aDG cells, alpha-DG glycosylation AlphaScreen (IIH6); 0% Pro5, 100% B10-LARGE cell signal; activation, % at 10 µM;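 active = activation of at least 8% versus controls, or a plate z-score of at least 8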;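 also: Pro5 are CHO cells carrying HIG-tagged alpha-DG that lacks glycosylation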
HSF1 inh = HSF1 inhibition; 0.77% of 300,000 active; NIH3T3-HGL HSE-luciferase, MG132-induced, luminescence 8 h; hits give low values; AID 2098; activity change, negative = inhibition, % at 7.5 µM (by protocol);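 active = more than half of replicate wells show activity change below -50%, luminescence cut by over half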;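 also: luciferase reports HSF-1 transcriptional activity via heat shock element; 0% = median of DMSO wells and -100% = zero luminescence signal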
GC-B act = GC-B (human) receptor activation; P20594; HEK293-GC-B cells, CNP EC30, cGMP TR-FRET; 0% at EC30 CNP, 100% saturating CNP; activation, % at 10 µM; 0.11% of 370,000 active; AID 1920062;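 active = activation at 10 µM reaching about 35% in either raw or pattern-adjusted values, limit read from the data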
Target sequence (P20594 whole entry, looked up): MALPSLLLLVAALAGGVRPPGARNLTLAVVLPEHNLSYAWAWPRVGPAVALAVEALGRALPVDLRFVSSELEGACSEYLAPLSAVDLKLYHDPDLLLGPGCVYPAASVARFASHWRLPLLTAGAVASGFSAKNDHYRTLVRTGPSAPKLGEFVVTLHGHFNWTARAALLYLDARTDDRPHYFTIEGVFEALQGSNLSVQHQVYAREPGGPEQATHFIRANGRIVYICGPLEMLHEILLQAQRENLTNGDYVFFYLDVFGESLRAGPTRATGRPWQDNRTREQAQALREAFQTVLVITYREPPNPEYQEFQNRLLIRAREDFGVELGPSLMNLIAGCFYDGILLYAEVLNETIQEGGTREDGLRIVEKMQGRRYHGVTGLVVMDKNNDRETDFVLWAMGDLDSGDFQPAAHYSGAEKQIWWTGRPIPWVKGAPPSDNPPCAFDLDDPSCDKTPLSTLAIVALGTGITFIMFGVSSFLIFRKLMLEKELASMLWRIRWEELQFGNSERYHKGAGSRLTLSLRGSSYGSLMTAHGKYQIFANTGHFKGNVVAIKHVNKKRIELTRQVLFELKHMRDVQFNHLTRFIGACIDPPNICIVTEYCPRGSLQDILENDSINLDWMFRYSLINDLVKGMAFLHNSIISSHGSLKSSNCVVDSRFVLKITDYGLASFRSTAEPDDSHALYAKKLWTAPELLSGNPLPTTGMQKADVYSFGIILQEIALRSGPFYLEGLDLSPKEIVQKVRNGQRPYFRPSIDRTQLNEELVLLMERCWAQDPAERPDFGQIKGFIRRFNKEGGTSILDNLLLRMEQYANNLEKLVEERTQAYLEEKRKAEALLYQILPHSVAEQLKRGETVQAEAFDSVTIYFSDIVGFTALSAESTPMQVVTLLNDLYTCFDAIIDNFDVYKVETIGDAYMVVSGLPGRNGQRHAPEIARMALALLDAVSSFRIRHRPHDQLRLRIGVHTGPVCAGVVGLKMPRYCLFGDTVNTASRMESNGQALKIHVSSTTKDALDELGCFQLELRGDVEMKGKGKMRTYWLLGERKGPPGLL
GC-A act = GC-A (human) enzyme activation. P16066. HEK293 GC-A cells, cGMP TR-FRET, EC30 ANP; 0% at EC30 ANP, 100% saturating ANP. activation, % at 10 µM. 0.14% of 370,000 active; in the data active = activation above about 40%
Dyrk1A ADPGlo = blocks rat Dyrk1A kinase activity. 0.43% of 310,000 active. ADP-Glo luminescence, NFATc1 peptide. Q63470. inhibition, % at 12.5 µM; in the data active = inhibition above about 50%;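 also: plate controls were vehicle with enzyme for no effect and no enzyme for full effect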
Numbers without * were called inactive.

How did O=C(O)CCC(=O)NNC(=O)c1cccc(Br)c1 do in these assays?
HSF1 activator: 34; aDG glyco up: 0; HSF1 inh: 11; GC-B act: 4; GC-A act: 4; Dyrk1A ADPGlo: -3

Results for OCCNCCCOc1ccc(Cl)cc1Br ?
HSF1 activator: -5; aDG glyco up: 0; HSF1 inh: -4; GC-B act: -2; GC-A act: 2; Dyrk1A ADPGlo: 3

Results for Cc1ccc(Nc2c(-c3ccccc3O)nc3cnccn23)cc1 ?
HSF1 activator: -2; aDG glyco up: 0; HSF1 inh: -2; GC-B act: 17; GC-A act: 48*; Dyrk1A ADPGlo: 4

How did CCCCn1cnc2c(=S)nc(N)[nH]c21 do in these assays?
HSF1 activator: 7; aDG glyco up: 0; HSF1 inh: -8; GC-B act: 80*; GC-A act: 79*; Dyrk1A ADPGlo: -2

Results for C=CCOc1ccc(C(c2c(C)n(C)n(-c3ccccc3)c2=O)c2c(C)n(C)n(-c3ccccc3)c2=O)cc1 ?
HSF1 activator: -87; aDG glyco up: 0; HSF1 inh: -85*; GC-B act: 4; GC-A act: -1; Dyrk1A ADPGlo: -1

What do the screens show for `COc1ccc(N2CCN(C(=O)C3Cc4ccccc4CN3C(=O)c3ccccc3)CC2)cc1` (stereo unspecified)?
HSF1 activator: 2; aDG glyco up: 0; HSF1 inh: -5; GC-B act: -4; GC-A act: 0

Results for Cc1cc(C)cc(C(=O)NC(=S)Nc2ccc3c(c2)OCCO3)c1 ?
HSF1 activator: 122*; aDG glyco up: 0; HSF1 inh: 71; GC-B act: -9; GC-A act: -8; Dyrk1A ADPGlo: 4

How did CC(C)(C)[C@H](NC(=O)c1cc(Cl)cc(Cl)c1)C(=O)N1CCC[C@H]1C(=O)N[C@H](C#N)CC(=O)O do in these assays?
GC-B act: -5; GC-A act: -2

Results for CCOC(=O)CCS(=O)(=O)c1nc(-c2ccccc2)cc(C(F)(F)F)n1 ?
HSF1 activator: 12; aDG glyco up: 0; HSF1 inh: inconclusive; Dyrk1A ADPGlo: 3

What do the screens show for `C[C@@H]1C[C@H]2[C@@H]3C[C@H](F)C4=CC(=O)C(Cl)=C[C@]4(C)[C@@]3(F)[C@@H](O)C[C@]2(C)[C@@]1(O)C(=O)CO`?
HSF1 activator: -53; HSF1 inh: -50*

What do the screens show for `Clc1nc(-c2cccnc2)nc2scc(-c3ccccc3)c12`?
HSF1 activator: 72*; aDG glyco up: 0; HSF1 inh: 58; GC-B act: -1; GC-A act: 2; Dyrk1A ADPGlo: -2

Results for CCOC(=O)C1CCN(C(=O)c2ccc3c(=O)n4nc(Nc5ccccc5)sc4nc3c2)CC1 ?
aDG glyco up: 0; GC-B act: 40*; GC-A act: 34

Results for O=C(Cn1ncc2c3ccccc3n(Cc3ccccc3F)c2c1=O)N1CCN(c2ccccn2)CC1 ?
HSF1 activator: 17; aDG glyco up: 0; HSF1 inh: 0; GC-B act: 41*; GC-A act: 22; Dyrk1A ADPGlo: -3

Results for CC(=O)c1c(N)nc2n(c1=O)CCCCC2 ?
HSF1 activator: -12; aDG glyco up: 0; HSF1 inh: -11; GC-B act: 112*; GC-A act: -1; Dyrk1A ADPGlo: 3

What do the screens show for `Cc1cc(C)n(-c2nc3sc4c(c3c(=O)[nH]2)CCCC4)n1`?
HSF1 activator: -7; HSF1 inh: -12

How did COc1cccc(C(=O)C2CCCN(C(=O)c3cccc(C#CC(C)(C)O)c3)C2)c1 (stereo unspecified) do in these assays?
HSF1 activator: 3; aDG glyco up: 1; HSF1 inh: -3; GC-B act: -4; GC-A act: -1; Dyrk1A ADPGlo: -3

Results for CCc1ccc(CNC(=O)C2CCN(S(=O)(=O)N3CC(C)CC(C)C3)CC2)cc1 (stereo unspecified) ?
HSF1 activator: 14; aDG glyco up: 0; HSF1 inh: 0; GC-B act: 1; GC-A act: 1

How did O=C(O)c1ccc(N/N=C/c2c[nH]c3ccccc23)cc1 do in these assays?
HSF1 activator: -80; aDG glyco up: 0; HSF1 inh: -78*; GC-B act: -2; GC-A act: -4

Results for CCN(c1ccccc1)S(=O)(=O)c1ccc(Cl)c(C(=O)N(CC2CCCO2)C2CCS(=O)(=O)C2)c1 (stereo unspecified) ?
HSF1 activator: -64; aDG glyco up: 1; HSF1 inh: -58*; GC-B act: 4; GC-A act: 1; Dyrk1A ADPGlo: 0

How did C=CCn1c(SCC(=O)Nc2ccccc2-c2ccccc2)nc2cc(C(=O)O)ccc2c1=O do in these assays?
HSF1 activator: 25; aDG glyco up: 0; HSF1 inh: 4; GC-B act: 1; GC-A act: -4; Dyrk1A ADPGlo: 5

How did CSc1ccc(Cl)c(C(=O)Nc2ccc(C)cn2)c1 do in these assays?
HSF1 activator: 21; aDG glyco up: 0; HSF1 inh: -2; GC-B act: 4; GC-A act: -1; Dyrk1A ADPGlo: 12

How did CCCCC(CC)c1nnc(NC(=O)c2cccs2)s1 (stereo unspecified) do in these assays?
HSF1 activator: -12; aDG glyco up: 0; HSF1 inh: -1; GC-B act: 7; GC-A act: 0; Dyrk1A ADPGlo: 3

What do the screens show for `COc1cc(O)c(C=NN2C(=O)CSC2=S)c(OC)c1`?
aDG glyco up: 0; GC-B act: -4; GC-A act: -1

How did CCOc1ccc(/C=N/NC(=O)C(O)c2ccccc2)c(O)c1 (stereo unspecified) do in these assays?
HSF1 activator: -86; aDG glyco up: 0; HSF1 inh: -82*; GC-B act: 2; GC-A act: 0; Dyrk1A ADPGlo: 8

How did Cn1c2ccccc2c2ncn(CCC3=CCCCC3)c(=O)c21 do in these assays?
HSF1 activator: 61*; aDG glyco up: 0; HSF1 inh: 36; GC-B act: -7; GC-A act: 1; Dyrk1A ADPGlo: -1

Results for COc1ccc(S(=O)(=O)Nc2ccncc2)c(C)c1C ?
HSF1 activator: 60*; aDG glyco up: 0; HSF1 inh: 29; GC-B act: 2; GC-A act: 2; Dyrk1A ADPGlo: -7

How did COc1ccc(CN2CCC(CNC(=O)NC3CCCC3)CC2)cc1 do in these assays?
GC-B act: 5; GC-A act: 1
